Screens deposited in PubChem by The Scripps Research Institute Molecular Screening Center.
CHO-K1 Ca ag = nonselective activator or artifact in parental CHO-K1 cells; AID 602248; 360,000 compounds, 0.48% hits; activation, % at 3 µM; Fluo-8 calcium fluorescence; scaled to maximal ATP response, vehicle zero; in the data active = activation above about 15%;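 also: untransfected CHO-K1 host cells lacking M1 receptor as counterscreen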
CHRM1 antagonist = human CHRM1 antagonism | P11229 | CHO-K1 hM1, Fluo-8 calcium fluorescence, ACh EC80 antagonist | inhibition, % at 3 µM | 360,000 compounds, 1.3% hits;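 active = percent inhibition above its own plate's cutoff, namely the mean of that plate's compound wells plus 3 SD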;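 also: peak over basal fluorescence ratio during 140 s after agonist addition; 0% = ACh EC80 plus DMSO and 100% = DMSO alone without agonist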
Target sequence (P11229 whole entry, looked up): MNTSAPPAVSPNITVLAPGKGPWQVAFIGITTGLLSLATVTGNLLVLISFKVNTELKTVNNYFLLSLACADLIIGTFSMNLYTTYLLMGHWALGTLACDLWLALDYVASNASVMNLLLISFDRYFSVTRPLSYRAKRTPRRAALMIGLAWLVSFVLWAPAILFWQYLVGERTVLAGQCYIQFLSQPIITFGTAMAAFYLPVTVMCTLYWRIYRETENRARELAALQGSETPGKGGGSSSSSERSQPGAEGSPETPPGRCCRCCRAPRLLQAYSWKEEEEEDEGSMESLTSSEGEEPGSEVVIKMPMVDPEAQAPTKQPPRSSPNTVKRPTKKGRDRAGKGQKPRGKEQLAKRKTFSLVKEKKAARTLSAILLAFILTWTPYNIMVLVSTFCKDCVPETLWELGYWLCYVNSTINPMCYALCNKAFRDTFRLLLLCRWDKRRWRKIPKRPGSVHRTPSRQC
CHRM1 agonist = activates human CHRM1 receptor | CHO-K1 hM1, Fluo-8 calcium fluorescence, agonist mode; 0% DMSO, 100% acetylcholine EC100 | 360,000 compounds, 0.33% hits | activation, % at 3 µM | AID 588814 | P11229;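 active = activation above the run's mean compound activation plus 3 SD, cut at about 16% in these data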;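 also: peak over basal fluorescence ratio within a 140 s kinetic read after compound addition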
CHO-K1 Ca antag = M1 antagonist counterscreen hit in parental CHO-K1 cells | AID 602250 | inhibition, % at 3 µM | ATP-induced calcium, Fluo-8 fluorescence | 360,000 compounds, 0.6% hits;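 active = inhibition above a per-plate cutoff, the plate's mean sample inhibition plus 3 SD, cut at about 24% in these data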;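 also: 0% = DMSO plus EC80 ATP and 100% = DMSO alone without ATP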
M1 PAM = potentiates human M1 receptor response to acetylcholine | P11229 | CHO-K1 hM1, Fluo-8 calcium fluorescence, ACh EC20; 0% = ACh EC20, 100% = maximal ACh | activation, % at 3 µM | 360,000 compounds, 0.088% hits; in the data active = activation above about 19%, passing the limit was not always enough
M1 PAM parental = nonselective activator or artifact in parental CHO-K1 calcium assay; ATP EC20, Fluo-8 calcium fluorescence; 0% at ATP EC20, 100% at ATP max; activation, % at 3 µM; 360,000 compounds, 0.02% hits; AID 602247;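 active = activation above the run cutoff, the mean activation of all test compounds plus 3 SD, cut at about 40% in these data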;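 also: peak over basal fluorescence ratio in a 140 s read after ATP addition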
Numbers without * were called inactive. Most compounds without a hit are left out; they make up all but 2.4% or so of the library.

SMILES	CHO-K1 Ca ag	CHRM1 antagonist	CHRM1 agonist	CHO-K1 Ca antag	M1 PAM	M1 PAM parental
CCN(CC)c1ncnc2c1cnn2Cc1ccc(Cl)cc1	6.9	13.1	-2.7	-3.4	-6.5	17.9
Cc1c(CCOC(=O)c2ccc(Cl)cc2Cl)sc[n+]1CC(=O)c1ccccc1	2.3	95.3*	-3.3	-6.8	-29.0	-5.6
COc1ccc(C2/C=C\CN(C(=O)CC(C)(C)C)CC(=O)N2Cc2ccc(F)cc2)cc1 (stereo not given)	0.1	6.5	-2.5	-12.0	1.1	16.8
CCC(C)c1c(O)nc(SCC(=O)N2CCOCC2)[nH]c1=O (stereo not given)	0.3	-21.1	3.5	-25.4	24.6*	11.7
Cc1ccc(S(=O)(=O)N2[C@@H](c3cccc(Cl)c3)C(C(=O)OC(C)(C)C)=CC[C@H]2c2ccc(C(C)C)cc2)cc1	0.3	19.9	-0.6	13.9	-7.6	-5.1
COc1ccc(C(=O)NCC(c2cccs2)N2CCc3ccccc32)cc1OC (stereo not given)	8.0	-2.2	-1.1	23.9*	5.6	-21.0
COc1ccc(Cn2cccc(NC(=O)Nc3cccc(OC)c3)c2=O)cc1	3.8	-10.8	3.3	-1.3	9.6	10.1
CC(C)c1ccc(NC(=O)C[n+]2ccn(C3=C([O-])c4ccccc4C3=O)c2)cc1	17.9*	8.0	-5.7	-3.2	-7.6	-4.8
CC(C)(C)c1ccc(/C=N/OCC(=O)NCc2ccccc2)cc1	0.6	-9.7	17.8*	-12.6	15.4	21.2
O=C1c2[nH]nc(-c3ccccc3O)c2C(c2cccc(Cl)c2)N1Cc1ccco1 (stereo not given)	0.1	3.9	-2.5	23.8*	8.9	-8.9
CN1CCN(CC#CCn2c3ccccc3c3ccccc32)CC1	4.5	36.0*	-4.7	-3.4	-20.7	13.9
Cc1ccc(CNC(=O)c2cccnc2Sc2cccc(Cl)c2)cc1	6.2	-5.9	22.4*	-16.1	7.2	28.7
O=C1Nc2ccccc2/C1=C/c1ccccc1Cl	1.1	-11.0	-4.0	-16.6	2.0	-12.6
O=C1CC(c2ccc(F)cc2)CC(O)=C1C=NCCN1CCNCC1 (stereo not given)	0.0	3.8	-5.5	12.8	-10.3	-5.0
Cc1oc2cc3oc(=O)c(CCC(=O)NCc4ccccn4)c(C)c3cc2c1C	0.2	-10.2	-5.6	-1.0	2.8	18.3
O=C(c1ccc([N+](=O)[O-])o1)N1CCN(c2nc3c(F)cc(F)cc3s2)CC1	1.8	4.8	-3.6	23.8*	-5.9	-9.9
N#Cc1ccc(NC(=O)Nc2ccc(Cl)cc2)cc1	13.6	32.1*	9.0	25.7*	-13.0	7.5
CCOC(=O)c1[nH]c(C)c(C(=O)N2CCN(C(=O)OCC)CC2)c1CC	-0.1	3.5	-0.4	25.6*	0.6	-11.7
O=C(Sc1ccc(Cl)cc1)c1ccccn1	-0.1	-5.9	-2.7	1.5	1.2	-19.3
CNC(=S)Nc1cc(C)ccc1OC(F)F	-0.1	3.4	-3.1	-9.2	-5.5	8.5
O=C(OCC(=O)C12CC3CC(CC(C3)C1)C2)c1ccc(O)cc1O	2.1	-4.5	1.8	8.1	3.2	11.3
O=C(NCC1CCN(Cc2cccc(Cl)c2)CC1)Nc1ccc(Cl)cc1	10.6	-1.7	-4.2	-1.1	-1.9	-8.1
CN(Cc1ccc(F)cc1)C(=O)c1ccc(NC(=O)CC2SC(N3CCCC3)=NC2=O)cc1 (stereo not given)	-0.3	-17.3	-0.1	-5.0	13.6	6.3
Cc1cccc(NC(=S)NC(=O)Cc2ccccc2)c1C	11.0	-4.1	16.9*	7.7	6.8	-3.8
Cc1cc2ncn(C3CC(=O)N(C)C3=O)c2cc1C (stereo not given)	-0.1	-8.6	-4.5	-7.3	8.8	6.7
SMILES	CHO-K1 Ca ag	CHRM1 antagonist	CHRM1 agonist	CHO-K1 Ca antag	M1 PAM	M1 PAM parental
CC(=O)c1ccc(NC(=O)COC(=O)c2c3c(nc4ccccc24)/C(=C\c2cccs2)CCC3)cc1	1.5	17.6	-5.2	19.4	-8.1	-14.1
COc1ccc(N(Cc2ccccc2)C(=O)CSc2nnc(Cn3nnc4ccccc43)o2)cc1	-0.4	-23.7	6.0	17.5	13.5	0.4
CN1CCN(C2Cc3cc(Cl)ccc3Sc3cc(F)ccc32)CC1 (stereo not given)	8.5	98.8*	-4.8	-6.3	-25.9	18.1
CS/C(=N\N(C)C(N)=O)c1ccccc1	15.2*	-1.1	-5.4	4.3	7.9	16.2
Cc1nnc(OCc2nc3ccccc3n2C)c2ccccc12	0.8	-15.8	-0.5	25.1*	4.3	-9.2
O=C(CNc1ccc(C(F)(F)F)cc1)Nc1cccc(S(=O)(=O)N2CCCCC2)c1	7.1	24.0*	-0.4	5.8	-11.0	8.9
CCCC(=O)N1CCN(c2ccc(NC(=O)c3cc4ccccc4o3)cc2Cl)CC1	13.4	55.5*	5.0	20.4	-17.0	-4.2
CC(CNCc1ccc2c(c1)OCO2)NCc1ccc2c(c1)OCO2 (stereo not given)	1.8	-4.2	-8.9	-23.6	-6.9	43.1*
CCc1nn(C)c(N)c1C	0.1	-5.0	-3.7	-11.1	0.1	-6.6
CCN1CCN(c2ccc(S(=O)(=O)N3CCCC3)cn2)CC1	0.8	35.9*	-6.1	-6.7	-17.6	10.9
COC(=O)CCC(=O)OC1(C)C(=O)C=C2C=C(C3CC3)N(CCCCO)C=C2C1=O (stereo not given)	0.2	-6.6	-3.7	-3.9	6.3	5.2
COc1ccc(OC)c(NC(=O)CN2C(=O)C(C)N(c3ccc(C)cc3)C2=O)c1 (stereo not given)	0.0	-9.0	-3.4	9.5	9.4	-15.3
COc1ccc(/C=C/CN2CCCC(CCC(=O)NCc3ccc(F)c(F)c3)C2)cc1 (stereo not given)	0.1	84.3*	-13.6	0.3	-31.8	1.3
CNc1cccc(-c2cc(OC)ccc2OC)n1	3.8	42.0*	-8.1	3.5	-22.1	9.0
Cc1c(NC(=O)CSc2nnc(C(C)N(C)C)n2-c2ccccc2)c(=O)n(-c2ccccc2)n1C (stereo not given)	0.5	0.5	-2.6	-9.0	8.3	-8.1
CCCCOc1ccc(C2=CSC3=NCCN23)cc1[N+](=O)[O-]	0.0	59.0*	-8.9	0.7	-28.4	7.4
CCOc1ccccc1NC(=O)C(OC(=O)c1cnc(C)cn1)c1ccccc1 (stereo not given)	0.3	-9.6	-3.0	-12.1	6.3	46.1*
CC(C)(C)c1ccc(S(=O)(=O)Nc2ccc(Cc3ccncc3)cc2)cc1	11.4	61.8*	-1.6	24.4*	-22.2	8.0
